Experimental data published in the supplement of paper PMC12024424.

Each molecule was assayed on Staphylococcus aureus Sa2 (MRSA, cystic fibrosis isolate) (assay: growth reduction vs untreated control (viable cell count); higher = stronger antibacterial activity; extreme values may be limits of the assay). Settings: 0.1 mM; 24 h.
Method: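 Single-dose screen of the MedChem Express Drug Repurposing Library (0.1 mM, 1% DMSO) against planktonic MRSA S. aureus Sa2 (CF isolate) in TSB in 96-well plates, 37 °C aerobic, 24 h. Assays were run in triplicate and repeated twice.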

SMILES	growth reduction [%]
Oc1c(Br)cc(Br)c2cccnc12 [Broxyquinoline]	100
CC(C)/N=c1\cc2n(-c3ccc(Cl)cc3)c3ccccc3nc-2cc1Nc1ccc(Cl)cc1 [Clofazimine]	100
C[C@H](Nc1cc(-c2cnn(C)c2)cc(Nc2cnccn2)n1)c1ccc(F)cc1 [Ilginatinib]	94
COc1ccc2c(c1OCc1ccccc1)C[C@@H](C(=O)O)N(C(=O)C(c1ccccc1)c1ccccc1)C2 [Olodanrigan]	100
Cc1c(Cl)c(C)[n+]([O-])c(Cl)c1-c1noc(-c2cc(O)c(O)c([N+](=O)[O-])c2)n1 [Opicapone]	100
O=c1[nH]cc(F)c(=O)[nH]1 [5-Fluorouracil]	100
NCCCC[C@H](NC(=O)[C@@H](NC(=O)[C@H](Cc1c[nH]c2ccccc12)NC(=O)[C@H](CCCCN)NC(=O)[C@H](CCCCN)NC(=O)[C@H](Cc1c[nH]c2ccccc12)NC(=O)[C@H](Cc1c[nH]c2ccccc12)NC(=O)[C@H](CCCCN)NC(=O)[C@@H](N)CCCCN)C(c1ccccc1)c1ccccc1)C(N)=O	100
O=C1Nc2ccc(Cl)cc2[C@@](C#CC2CC2)(C(F)(F)F)O1 [Efavirenz]	98
CS(=O)(=O)c1ccc([C@@H](O)[C@@H](CF)NC(=O)C(Cl)Cl)cc1 [Florfenicol]	100
COc1cccc(OC)c1-c1cc(C(=O)NC2(C(=O)O)C3CC4CC(C3)CC2C4)nn1-c1ccnc2cc(Cl)ccc12 (stereo unspecified) [Meclinertant]	100
Cc1noc(-c2ccc(-c3ccc(C4(C(=O)O)CC4)cc3)cc2)c1NC(=O)O[C@H](C)c1ccccc1	100
